Test results as given in PubChem BioAssay (EPA / NIEHS).
Results filed as inconclusive are left out. The source made the active and inactive calls. The calls were made as follows: active = hit-call score of the fitted dose curve at least 0.9, where 1 is the maximum; inconclusive = response in the unintended direction; inactive = score below 0.9.

What follows are compounds tested against Retinoic acid receptor RXR-alpha (Homo sapiens) (UniProt P19793) (assay: OT_NURR1_NURR1RXRa_0480: Odyssey Thera (OT) 8-hour HEK293T Protein Complementation Assay for Nurr1/retinoid X receptor (RXR) (AID 2283385)).
Retinoic acid receptor RXR-alpha (Homo sapiens), sequence (P19793 whole entry, looked up, the tested form may be a part): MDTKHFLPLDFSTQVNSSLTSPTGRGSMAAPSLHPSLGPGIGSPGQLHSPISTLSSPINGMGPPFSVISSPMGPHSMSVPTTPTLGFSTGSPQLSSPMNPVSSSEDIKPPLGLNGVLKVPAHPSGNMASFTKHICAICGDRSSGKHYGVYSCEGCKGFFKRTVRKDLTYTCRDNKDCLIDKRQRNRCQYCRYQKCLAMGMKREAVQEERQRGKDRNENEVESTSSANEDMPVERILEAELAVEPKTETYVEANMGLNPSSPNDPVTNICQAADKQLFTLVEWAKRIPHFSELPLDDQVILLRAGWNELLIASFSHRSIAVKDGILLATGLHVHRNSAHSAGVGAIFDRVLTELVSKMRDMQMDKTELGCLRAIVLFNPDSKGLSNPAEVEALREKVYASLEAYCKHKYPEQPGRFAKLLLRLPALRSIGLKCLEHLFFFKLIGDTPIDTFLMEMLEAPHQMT
Description: OT_NURR1_NURR1RXRa_0480 is a cell-based assay that uses HEK293T, a human kidney cell line, with measurements taken at 8 hours after chemical dosing in a 384-well plate.OT_NURR1_NURR1RXRa_0480 is one of one assay component(s) measured or calculated from the OT_NURR1_NURR1RXRa_0480 assay. It is designed to make measurements of protein fragment complementation, a form of binding reporter, as detected with fluorescence intensity signals by Protein-fragment Complementation technology.Data from the assay component OT_NURR1_NURR1RXRa_0480 was analyzed into 1 assay endpoint. This assay endpoint, OT_NURR1_NURR1RXRa_0480, was analyzed in the positive analysis fitting direction relative to DMSO as the negative control and baseline of activity. Using a type of binding reporter, measures of receptor for gain-of-signal activity can be used to understand the binding at the pathway-level as they relate to the gene RXRA. Furthermore, this assay endpoint can be referred to as a primary readout, because the performed assay has only produced 1 assay endpoint. To generalize the intended target to other relatable targets, this assay endpoint is annotated to the nuclear receptor intended target family, where the subfamily is non-steroidal.
Protein-fragment complementation assay, or PCA, is a method for the identification and quantification of protein-protein interactions. In the PCA, the proteins of interest ("bait" and "prey") are each covalently linked to fragments of a third protein (e.g. DHFR, which acts as a "reporter"). Interaction between the bait and the prey proteins brings the fragments of the reporter protein in close proximity to allow them to form a functional reporter protein whose activity can be measured.
`C=CC[N+](C)(C)CC=C` was tested, and the outcome was “inactive”. For `NCCCCCCN`, the outcome was “inactive”. `CCC(=O)/C=C/C1C(C)=CCCC1(C)C` (stereo not given) was tested, and the AC50 was 78.4 µM (active). `c1ccc2[nH]ccc2c1` was tested, and the outcome was “inactive”. `CCCCCOC(=O)CCC` was tested, and the outcome was “inactive”. With `CC(=O)C=CC1=C(C)CCCC1(C)C` the AC50 was 50 µM (active). In the case of `NC(=O)NC1NC(=O)NC1=O` (stereo not given), the outcome is reported as “inactive”. In the case of `COc1c(Cl)c(Cl)c(Cl)c(Cl)c1Cl`, the outcome is reported as “inactive”. `CC(C)=CCC[C@](C)(O)[C@@H]1CC=C(C)CC1` was tested, and the outcome was “inactive”. With `CCCC/C=C\CCCCCCCCCC=O` the outcome was “inactive”. For `CCCCC(CC)COC(=O)/C=C\C(=O)OCC(CC)CCCC` (stereo not given), the AC50 was 7.85 µM (active). With `CCCCCCCCCC=O` the outcome was “inactive”. With `C=C(C)C(=O)O` the outcome was “inactive”. With `CC(C)(C)C(=O)c1ccccc1` the outcome was “inactive”. In the case of `CCCCCCCCC=O`, the outcome is reported as “inactive”. For `CC1CC(OC(=O)c2ccccc2O)CC(C)(C)C1` (stereo not given), the AC50 was 92.8 µM (active). With `C=CC(C)(O)CCC=C(C)CCC=C(C)C` (stereo not given) the outcome was “inactive”. In the case of `CC(C)c1cccc(O)c1`, the outcome is reported as “inactive”. With `CC(C)=CCCC(C)CC=O` (stereo not given) the outcome was “inactive”. With `CCCCCC(CO)CCC` (stereo not given) the outcome was “inactive”. For `CCCC1CCC(=O)O1` (stereo not given), the outcome was “inactive”. In the case of `CCCCCCCCCCN`, the AC50 is reported as 59.8 µM (active). For `C=CCOc1nc(OCC=C)nc(OCC=C)n1`, the outcome was “inactive”. In the case of `BrC1CCC(Br)C(Br)CCC(Br)C(Br)CCC1Br` (stereo not given), the outcome is reported as “inactive”. `CCCCCCCCCCCCCCCCCC(=O)OCC(CC)CCCC` (stereo not given) was tested, and the outcome was “inactive”. In the case of `CCCCCCCCCCCCCCCC(=O)OC[C@H](O)[C@H]1OC(=O)C(O)=C1O`, the outcome is reported as “inactive”. In the case of `O=C1NC(=O)c2ccccc21`, the outcome is reported as “inactive”. In the case of `O=C1C(c2[nH]c3ccc(S(=O)(=O)O)cc3c2O)=Nc2ccc(S(=O)(=O)O)cc21`, the outcome is reported as “inactive”. In the case of `CCCCCCCCCCCCCCCC(=O)O`, the outcome is reported as “inactive”. In the case of `O=C[C@@H](O)[C@H](O)[C@H](O)CO`, the outcome is reported as “inactive”. For `NCCCN1CCOCC1`, the outcome was “inactive”. With `CCCCC[Si](OCC)(OCC)OCC` the outcome was “inactive”. `CCCCOCCOCCOCCOCCO` was tested, and the outcome was “inactive”. For `O=c1cc(-c2ccccc2)oc2cc(O)cc(O)c12`, the outcome was “inactive”. In the case of `C[Si](O[Si](C)(C)C)O[Si](C)(C)C`, the outcome is reported as “inactive”. With `CC1COc2ccccc2N1C(=O)C(Cl)Cl` (stereo not given) the outcome was “inactive”. With `OCCN1CCNCC1` the outcome was “inactive”. `O=Nc1ccc(Nc2ccccc2)cc1` was tested, and the AC50 was 0.707 µM (active). With `Cc1ccc(S)cc1` the AC50 was 79.4 µM (active). With `O=C(Cl)c1cccc(C(=O)Cl)c1` the outcome was “inactive”.
